Inconclusive results are not listed. Entries that show only a call come without a potency. Values without a mark were called inactive. Active and inactive are the calls of the source. Unless noted, the call rests on the fitted dose curve; in most records, active means well fitted curve in the direction sought with a large enough effect in the repeat runs; inconclusive means weak or mixed curves; inactive means no such curve, though single readings can be large; an effect the other way counts as inactive or inconclusive.
Tests used:
[1] = qHTS RealTime-Glo MT Cell Viability Assay in HEK293 cells - 24 hour (AID 1224886); further: nearly all actives have a fitted effect of over 50% in size; further: potency means the concentration at half of the fitted maximal effect; on activity change, negative = cytotoxicity: top concentration of the series differs between compounds
Outline: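 Reads taken at 0, 8, 16, 24, 32 and 40 h from the same wells. HEK293 cells (600/well) carried RealTime-Glo reagents from seeding, with compound added after a 5 h settle at 37 C.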

[2] = qHTS RealTime-Glo MT Cell Viability Assay in HEK293 cells - 8 hour (AID 1224887); further: nearly all actives have a fitted effect of over 50% in size; further: potency means the concentration at half of the fitted maximal effect; on activity change, negative = cytotoxicity: top concentration of the series differs between compounds
Outline: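 Tox21 screen in HEK293 using RealTime-Glo MT chemistry, with cells and reagent co-dispensed. Luminescence proportional to viable cell number was captured at intervals during 40 h compound exposure at 37 C.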

[3] = A CellTox Green Cytotoxicity Assay to monitor cytotoxicity in HEK293 cells - 16 hour (AID 1224888); further: nearly all actives have a fitted effect of over 35% in size
Outline: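 Seeding of HEK293 cells together with cytotoxicity dye preceded a 5 h incubation at 37 C/5% CO2. Test compounds in DMSO were then added and fluorescence monitored across 40 h.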

[4] = qHTS RealTime-Glo MT Cell Viability Assay in HepG2 cells - 0 hour (AID 1224889); further: nearly all actives have a fitted effect of over 50% in size
Outline: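 HepG2 suspension premixed with RealTime-Glo reagents is plated at 600 cells per well and left 5 h at 37 C/5% CO2. Compounds in DMSO then go in, and bioluminescence reflecting viable cell number is recorded over 40 h.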

[5] = A CellTox Green Cytotoxicity Assay to monitor cytotoxicity in HepG2 cells - 8 hour (AID 1224890); further: nearly all actives have a fitted effect of over 45% in size; further: potency means the concentration at half of the fitted maximal effect
Outline: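 Nonlytic assay: viable cells exclude the dye, so fluorescence scales with cell death. HepG2 at 600 cells/well, compounds added after 5 h, signal read across 40 h.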

[6] = qHTS assay to identify small molecule antagonists of the estrogen receptor alpha (ER-alpha) signaling pathway using the BG1 cell line in the presence of 0.1 nM 17-beta-estradiol - cell viability counter screen (AID 1259241); further: nearly all actives have a fitted effect of over 40% in size
Outline: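 Following 5 days in phenol red-free medium with charcoal-stripped serum, VM7Luc4E2 cells received test compounds alongside 0.1 nM 17beta-estradiol (final) at 37C for 22 hr. Live cells were then quantified via protease-substrate fluorescence.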

[7] = qHTS assay to identify small molecule antagonists of the androgen receptor (AR) signaling pathway using the MDA cell line in the presence of 0.5 nM R1881 - cell viability counter screen (AID 1259242); further: nearly all actives have a fitted effect of over 45% in size
Outline: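 R1881 at 0.5 nM final stimulated MDA-kb2 cells during 16 hr compound treatment at 37C. Cytotoxicity read: CellTiter-Fluor fluorescence after 30 min.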

[8] = target: Androgen receptor (Homo sapiens) (UniProt P10275); assay: qHTS assay to identify small molecule antagonists of the androgen receptor (AR) signaling pathway using the MDA cell line in the presence of 0.5 nM R1881 (AID 1259243); further: nearly all actives have a fitted effect of over 50% in size
Outline: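 We exposed MDA-kb2 cells to compounds under 0.5 nM R1881 stimulation for 16 hr at 37C and quantified MMTV-driven luciferase by luminescence.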

[9] = target: Estrogen receptor (Homo sapiens) (UniProt P03372); assay: qHTS assay to identify small molecule antagonists of the estrogen receptor alpha (ER-alpha) signaling pathway using the BG1 cell line in the presence of 0.1 nM 17-beta-estradiol (AID 1259244); further: nearly all actives have a fitted effect of over 50% in size; further: potency means the concentration at half of the fitted maximal effect
Outline: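 VM7Luc4E2; 4xERE-luciferase; 0.1 nM E2 final; 22 h co-incubation, 37C; ONE-Glo luminescence after 30 min at room temperature.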

[10] = qHTS assay to identify small molecule phospholipidosis (PLD) inducers (AID 1259344; active means well fitted curve in the direction sought with a large enough effect; an effect the other way counts as inactive or inconclusive)
Outline: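 HepG2 cells on collagen I, attached 4 h at 37 C, were co-treated with compound and LipidTOX Red dye for 24 h at 37 C, then fixed with paraformaldehyde plus Hoechst 33342 and imaged by high-content microscopy for phospholipid accumulation.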

Chain of Androgen receptor (Homo sapiens) (P10275 whole entry, looked up): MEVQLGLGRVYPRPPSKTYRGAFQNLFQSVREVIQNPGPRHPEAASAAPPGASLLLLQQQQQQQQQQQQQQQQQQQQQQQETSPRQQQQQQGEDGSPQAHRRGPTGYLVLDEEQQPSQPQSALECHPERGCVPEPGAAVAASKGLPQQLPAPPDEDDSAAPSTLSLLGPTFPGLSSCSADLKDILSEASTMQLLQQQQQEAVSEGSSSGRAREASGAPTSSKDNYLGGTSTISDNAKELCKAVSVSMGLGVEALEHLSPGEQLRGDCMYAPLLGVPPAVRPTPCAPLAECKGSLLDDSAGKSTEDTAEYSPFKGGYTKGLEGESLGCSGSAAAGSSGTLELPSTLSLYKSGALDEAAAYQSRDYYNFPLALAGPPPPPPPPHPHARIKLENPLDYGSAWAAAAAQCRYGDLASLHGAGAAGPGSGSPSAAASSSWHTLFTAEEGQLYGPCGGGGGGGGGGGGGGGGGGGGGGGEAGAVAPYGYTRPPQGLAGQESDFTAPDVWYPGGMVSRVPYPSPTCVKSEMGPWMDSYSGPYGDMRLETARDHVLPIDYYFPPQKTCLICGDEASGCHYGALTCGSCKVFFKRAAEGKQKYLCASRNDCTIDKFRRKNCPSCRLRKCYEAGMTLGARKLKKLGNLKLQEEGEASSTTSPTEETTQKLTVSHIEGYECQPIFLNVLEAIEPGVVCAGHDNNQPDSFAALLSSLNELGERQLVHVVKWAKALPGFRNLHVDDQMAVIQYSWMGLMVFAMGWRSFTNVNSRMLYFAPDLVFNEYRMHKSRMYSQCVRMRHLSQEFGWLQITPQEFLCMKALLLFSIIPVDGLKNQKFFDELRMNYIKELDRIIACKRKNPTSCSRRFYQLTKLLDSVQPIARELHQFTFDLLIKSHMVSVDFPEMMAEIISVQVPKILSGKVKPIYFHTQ
Chain of Estrogen receptor (Homo sapiens) (P03372 whole entry, looked up): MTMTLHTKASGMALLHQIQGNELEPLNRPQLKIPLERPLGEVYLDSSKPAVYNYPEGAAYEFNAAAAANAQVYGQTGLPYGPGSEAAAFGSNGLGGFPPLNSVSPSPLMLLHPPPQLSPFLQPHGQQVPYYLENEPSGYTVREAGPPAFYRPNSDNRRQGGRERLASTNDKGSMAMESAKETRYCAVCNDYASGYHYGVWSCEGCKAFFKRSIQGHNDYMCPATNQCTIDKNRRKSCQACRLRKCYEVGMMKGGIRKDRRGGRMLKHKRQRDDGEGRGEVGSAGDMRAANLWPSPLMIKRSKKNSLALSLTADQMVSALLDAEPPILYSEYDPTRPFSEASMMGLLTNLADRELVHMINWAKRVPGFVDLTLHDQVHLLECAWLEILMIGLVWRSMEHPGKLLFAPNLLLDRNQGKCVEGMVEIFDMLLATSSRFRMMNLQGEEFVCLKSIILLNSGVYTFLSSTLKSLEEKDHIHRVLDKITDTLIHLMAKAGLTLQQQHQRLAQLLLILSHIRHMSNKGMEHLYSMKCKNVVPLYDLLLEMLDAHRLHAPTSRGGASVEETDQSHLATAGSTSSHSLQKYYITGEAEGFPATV

Q: Which Potency [1] does the source give for `CCCCCC1CCCC(=O)O1` (stereo not given) here?
A: inactive

Q: What about the Potency [2] of the same molecule?
A: inactive

Q: And the Potency [3]?
A: inactive

Q: What about the Potency [4] of the same molecule?
A: inactive

Q: What about the Potency [5] of the same molecule?
A: inactive

Q: And the Potency [6]?
A: inactive

Q: What about the Potency [7] of the same molecule?
A: inactive

Q: Which Potency [1] does the source give for `C/C=C(\C)C(=O)OCC/C=C\CC` here?
A: inactive

Q: And the Potency [2]?
A: inactive

Q: And the Potency [3]?
A: inactive

Q: And the Potency [4]?
A: inactive

Q: What about the Potency [5] of the same molecule?
A: inactive

Q: What about the Potency [6] of the same molecule?
A: inactive

Q: And the Potency [7]?
A: inactive

Q: With `CN(C)CCCNCCC#N` as the molecule, how does the Potency [1] read?
A: inactive

Q: What about the Potency [2] of the same molecule?
A: inactive

Q: And the Potency [3]?
A: inactive

Q: And the Potency [4]?
A: inactive

Q: And the Potency [5]?
A: inactive

Q: What about the Potency [6] of the same molecule?
A: inactive

Q: What about the Potency [7] of the same molecule?
A: inactive

Q: Which results are given for `C=C(C)C(=O)OCCCCCCOC(=O)C(=C)C`?
A: Potency [1]: inactive; Potency [2]: inactive; Potency [3]: inactive; Potency [4]: inactive; Potency [5]: inactive; Potency [6]: inactive; Potency [7]: inactive

Q: Which activity change, negative = cytotoxicity [1] does the source give for `CCCCCCCCCCCCCCCCI` here?
A: -7.78% [at 15.8 µM]

Q: And the activity change, negative = cytotoxicity [2]?
A: -0.789% [at 15.8 µM]

Q: What about the activity change [3] of the same molecule?
A: -4.25% [at 15.8 µM, stronger effect = higher value]

Q: What about the activity change, negative = cytotoxicity [4] of the same molecule?
A: -19.8% [at 15.8 µM]

Q: What about the cytotoxicity increase [5] of the same molecule?
A: -10.7% [at 15.8 µM]

Q: And the activity change, negative = cytotoxicity [6]?
A: 7.96% [at 19 µM]

Q: And the viability change, negative = cytotoxic [7]?
A: 2.57% [at 19 µM]

Q: What about the outcome [8] of the same molecule?
A: inactive

Q: What does the source list for `SCCSCCS`?
A: Potency [1]: inactive; Potency [2]: inactive; Potency [3]: inactive; Potency [4]: inactive; Potency [5]: inactive; Potency [6]: inactive; Potency [7]: inactive

Q: What does the source list for `O=C(O)c1ccccc1C(=O)OCc1ccccc1`?
A: Potency [1]: inactive; Potency [2]: inactive; Potency [3]: inactive; Potency [4]: inactive; Potency [5]: inactive; Potency [6]: inactive; Potency [7]: inactive; outcome [8]: inactive; Potency [9]: inactive

Q: What does the source list for `O=C1OC(=O)c2cc(Oc3ccc4c(c3)C(=O)OC4=O)ccc21`?
A: Potency [1]: inactive; Potency [2]: inactive; Potency [3]: inactive; Potency [4]: inactive; Potency [5]: inactive; Potency [6]: inactive; Potency [7]: inactive; outcome [8]: inactive; Potency [9]: inactive

Q: What does the source list for `C=CCOCC(O)CCl` (stereo not given)?
A: Potency [1]: inactive; Potency [2]: inactive; Potency [3]: inactive; Potency [4]: inactive; Potency [5]: inactive; Potency [6]: inactive; Potency [7]: inactive; outcome [8]: inactive; Potency [9]: inactive

Q: Which Potency [1] does the source give for `Cn1c(=O)c2c(ncn2CC2OCCO2)n(C)c1=O` here?
A: inactive

Q: And the Potency [2]?
A: inactive

Q: And the Potency [3]?
A: inactive

Q: What about the Potency [4] of the same molecule?
A: inactive

Q: And the Potency [5]?
A: inactive

Q: What about the Potency [6] of the same molecule?
A: inactive

Q: And the Potency [7]?
A: inactive

Q: What about the outcome [8] of the same molecule?
A: inactive

Q: And the outcome [10]?
A: inactive

Q: What does the source list for `O=C1c2ccccc2-c2ccccc21`?
A: Potency [1]: inactive; Potency [2]: inactive; Potency [3]: inactive; Potency [4]: inactive; Potency [5]: inactive; Potency [6]: inactive; Potency [7]: inactive

Q: With `CCN(CC)C(=O)C1CN2CCc3cc(OC)c(OC)cc3C2CC1OC(C)=O` (stereo not given) as the molecule, how does the Potency [1] read?
A: inactive

Q: What about the Potency [2] of the same molecule?
A: inactive

Q: What about the Potency [3] of the same molecule?
A: inactive

Q: And the Potency [4]?
A: inactive

Q: And the Potency [5]?
A: inactive

Q: And the Potency [6]?
A: inactive

Q: And the Potency [7]?
A: inactive

Q: What about the outcome [8] of the same molecule?
A: inactive

Q: And the Potency [9]?
A: inactive

Q: With `C=CCOc1cc(Cl)ccc1C(=O)NCCN(CC)CC` as the molecule, how does the Potency [1] read?
A: inactive

Q: What about the Potency [2] of the same molecule?
A: inactive

Q: What about the Potency [3] of the same molecule?
A: inactive

Q: What about the Potency [4] of the same molecule?
A: inactive

Q: And the Potency [5]?
A: inactive

Q: And the Potency [6]?
A: inactive

Q: And the Potency [7]?
A: inactive

Q: With `COc1cccc2sc(N)nc12` as the molecule, how does the Potency [1] read?
A: inactive

Q: What about the Potency [2] of the same molecule?
A: inactive

Q: What about the Potency [3] of the same molecule?
A: inactive

Q: What about the Potency [4] of the same molecule?
A: inactive

Q: What about the Potency [5] of the same molecule?
A: inactive

Q: And the Potency [6]?
A: inactive

Q: What about the Potency [7] of the same molecule?
A: inactive

Q: And the outcome [8]?
A: inactive

Q: And the Potency [9]?
A: inactive

Q: For `CC(=O)OC[C@H]1O[C@@H](OC(C)=O)[C@H](OC(C)=O)[C@@H]1OC(C)=O`, which Potency [1] is on record?
A: inactive

Q: What about the Potency [2] of the same molecule?
A: inactive

Q: And the Potency [3]?
A: inactive

Q: What about the Potency [4] of the same molecule?
A: inactive

Q: And the Potency [5]?
A: inactive

Q: And the Potency [6]?
A: inactive

Q: What about the Potency [7] of the same molecule?
A: inactive

Q: What about the outcome [8] of the same molecule?
A: inactive

Q: And the Potency [9]?
A: inactive

Q: Which Potency [1] does the source give for `Cc1nc2n(c(=O)c1CCN1CCC(C(=O)c3ccc(F)cc3)CC1)CCS2` here?
A: 5.35 µM (active)

Q: And the Potency [2]?
A: 6.74 µM (active)

Q: And the Potency [3]?
A: inactive

Q: And the Potency [4]?
A: inactive

Q: And the Potency [5]?
A: inactive

Q: And the Potency [6]?
A: inactive

Q: What about the Potency [7] of the same molecule?
A: inactive

Q: And the outcome [8]?
A: inactive

Q: And the Potency [9]?
A: 23.7 µM (active)

Q: With `CCCCC(CC)CNC(=O)CC(C)OC(=O)CCC(=O)O` (stereo not given) as the molecule, how does the Potency [1] read?
A: inactive

Q: And the Potency [2]?
A: inactive

Q: And the Potency [3]?
A: inactive

Q: And the Potency [4]?
A: inactive

Q: And the Potency [5]?
A: 26.8 µM (active)

Q: And the Potency [6]?
A: inactive

Q: And the Potency [7]?
A: inactive

Q: What about the outcome [8] of the same molecule?
A: inactive

Q: And the Potency [9]?
A: inactive

Q: For `Cc1ncc([N+](=O)[O-])n1CC(O)CCl` (stereo not given), which Potency [1] is on record?
A: inactive

Q: And the Potency [2]?
A: inactive

Q: And the Potency [3]?
A: inactive

Q: And the Potency [4]?
A: inactive

Q: What about the Potency [5] of the same molecule?
A: inactive

Q: And the Potency [6]?
A: inactive

Q: What about the Potency [7] of the same molecule?
A: inactive

Q: And the outcome [8]?
A: inactive

Q: And the outcome [10]?
A: inactive

Q: For `NC(Cc1c[nH]c2ccccc12)C(=O)O` (stereo not given), which Potency [1] is on record?
A: inactive

Q: What about the Potency [2] of the same molecule?
A: inactive

Q: What about the Potency [3] of the same molecule?
A: inactive

Q: What about the Potency [4] of the same molecule?
A: inactive

Q: And the Potency [5]?
A: inactive

Q: What about the Potency [6] of the same molecule?
A: inactive

Q: What about the Potency [7] of the same molecule?
A: inactive

Q: For `CCCOCCOCCOCCO`, which Potency [1] is on record?
A: inactive

Q: And the Potency [2]?
A: inactive

Q: And the Potency [3]?
A: inactive

Q: And the Potency [4]?
A: inactive

Q: And the Potency [5]?
A: inactive

Q: And the Potency [6]?
A: inactive

Q: What about the Potency [7] of the same molecule?
A: inactive

Q: What about the outcome [8] of the same molecule?
A: inactive

Q: What about the Potency [9] of the same molecule?
A: inactive

Q: Which Potency [1] does the source give for `CCCCCCCCCCC` here?
A: inactive

Q: And the Potency [2]?
A: inactive

Q: What about the Potency [3] of the same molecule?
A: inactive

Q: And the Potency [4]?
A: inactive

Q: And the Potency [5]?
A: inactive

Q: And the Potency [6]?
A: inactive

Q: And the Potency [7]?
A: inactive

Q: What about the outcome [8] of the same molecule?
A: inactive

Q: What about the Potency [9] of the same molecule?
A: inactive

Q: With `C=CCCCCCCCCCCC` as the molecule, how does the activity change, negative = cytotoxicity [1] read?
A: 4.16% [at 6.97 µM]

Q: What about the activity change, negative = cytotoxicity [2] of the same molecule?
A: 3.08% [at 6.97 µM]

Q: What about the activity change [3] of the same molecule?
A: -0.692% [at 6.97 µM, stronger effect = higher value]

Q: And the activity change, negative = cytotoxicity [4]?
A: 5.28% [at 6.97 µM]

Q: What about the cytotoxicity increase [5] of the same molecule?
A: 4.2% [at 6.97 µM]

Q: And the activity change, negative = cytotoxicity [6]?
A: 0.186% [at 8.39 µM]

Q: And the viability change, negative = cytotoxic [7]?
A: 0.96% [at 8.39 µM]

Q: And the activity, negative = inhibition [8]?
A: 5.11% [at 8.39 µM]

Q: What about the activity change, negative = inhibition [9] of the same molecule?
A: 8.3% [at 8.39 µM]

Q: Which results are given for `CCC(=O)OCCC(C)CCC=C(C)C` (stereo not given)?
A: Potency [1]: inactive; Potency [2]: inactive; Potency [3]: inactive; Potency [4]: inactive; Potency [5]: inactive; Potency [6]: inactive; Potency [7]: inactive

Q: What does the source list for `CCCCOC(=O)C(=O)OCCCC`?
A: Potency [1]: inactive; Potency [2]: inactive; Potency [3]: inactive; Potency [4]: inactive; Potency [5]: inactive; Potency [6]: inactive; Potency [7]: inactive
